ELG1 DNA repair = ELG1-dependent DNA repair inhibition; HEK293T ELG1-luciferase reporter, luminescence, 16 h; DNA damage induced by 5-fluorouridine; Potency, µM (series often up to 46.1 µM), actives largely listed as inhibitors; 330,000 compounds, 2.3% hits; note: nearly all actives have a fitted effect of over 55% in size
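DMSO vehicle served as the neutral condition. Each well held 2,000 cells given 5-fluorouridine plus compound; after 16 hr at 37 °C/5% CO2, ONE-Glo was added and luciferase measured 30 min later.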
FLuc modulator = firefly luciferase modulation, counter-screen for miR-21 project; purified FLuc, Km substrates, luminescence inhibition; AID 588342; Potency, µM (doses to about 57.5 µM), hits mostly inhibitors; P08659; 360,000 compounds, 6.9% hits; note: nearly all actives have a fitted effect of over 55% in size
Target sequence (P08659 whole entry, looked up): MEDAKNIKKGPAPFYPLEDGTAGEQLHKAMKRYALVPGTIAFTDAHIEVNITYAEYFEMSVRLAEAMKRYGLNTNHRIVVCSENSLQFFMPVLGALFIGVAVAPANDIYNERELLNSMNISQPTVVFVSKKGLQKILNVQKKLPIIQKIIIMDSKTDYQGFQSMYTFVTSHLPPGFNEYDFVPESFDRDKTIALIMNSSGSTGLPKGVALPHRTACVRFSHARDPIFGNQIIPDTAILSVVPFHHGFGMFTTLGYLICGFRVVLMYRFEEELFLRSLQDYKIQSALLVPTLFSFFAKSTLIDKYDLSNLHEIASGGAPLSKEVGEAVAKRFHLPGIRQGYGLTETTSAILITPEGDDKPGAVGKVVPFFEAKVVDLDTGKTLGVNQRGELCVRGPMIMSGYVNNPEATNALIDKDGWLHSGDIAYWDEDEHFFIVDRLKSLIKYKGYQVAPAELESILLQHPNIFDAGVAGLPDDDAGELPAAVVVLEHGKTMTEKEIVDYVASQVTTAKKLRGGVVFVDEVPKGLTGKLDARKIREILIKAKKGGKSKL
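Biochemical qHTS of compounds, final roughly 60 µM downward over six points, against 10 nM purified firefly luciferase using Km concentrations of substrates (10 uM D-luciferin, 10 uM ATP) in Tris acetate pH 7.5 buffer; luminescence output.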
NPC1 prom act = activators of NPC1 promoter; Potency, µM (series often up to 9.22 µM), actives largely listed as activators; 320,000 compounds, 2.4% hits; Huh7 NPC1 promoter luciferase reporter, 24 h; note: nearly all actives have a fitted effect of over 60% in size
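Quantitative HTS used a cell-based reporter: Huh7 cells stably bearing the NPC1 promoter upstream of luciferase were treated with compounds for 24 h, and promoter activation was read as luminescence.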
ELG1 genotox = induces genotoxicity in HEK293T cells with luciferase-tagged ELG1. HEK293T ELG1-luciferase reporter, luminescence, 16 h. Potency, µM (doses to about 46 µM), usual class: activators. 330,000 compounds, 1.3% hits. AID 504466; note: nearly all actives have a fitted effect of over 60% in size
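Step 1: seed 2,000 HEK293T ELG1-luciferase cells per well. Step 2: add compound or DMSO, incubate 16 hr at 37 °C. Step 3: ONE-Glo, 30 min at room temperature, read luminescence.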
SMN2 splice enh = enhancers of SMN2 splice variant expression; 210,000 compounds, 2.8% hits; Potency, µM (series often up to 46.1 µM), usual class: activators; AID 1458; HEK293 SMN2-luciferase splicing reporter, luminescence, 30-36 h; note: nearly all actives have a fitted effect of over 55% in size
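HEK293 cells carry an SMN2 […]–luciferase reporter in which exon 7 inclusion puts luciferase in frame. Cells were plated 10-12 h before compound addition, then incubated 30-36 h at 37C. ONE-Glo luminescence was read; sodium butyrate at 4.5 mM final served as control.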
Rab9 promoter act = Rab9 promoter activation. Potency, µM (series often up to 9.22 µM), hits mostly activators. AID 485297. Huh7 Rab9 promoter-luciferase reporter, luminescence, 24 h. 320,000 compounds, 2.8% hits; note: nearly all actives have a fitted effect of over 60% in size
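Huh7 cells stably carrying Rab9 promoter–luciferase reporter, plated 1500 cells/well, compound added after 2 h and incubated 24 h at 37 °C; luciferase luminescence then read after 10 min with detection reagent.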
Of the large screens only hits and unclear results are named; the others gave an inactive call. Hits are enriched below; roughly 9.2% of the tested compounds scored in any of these assays. Calls come from the whole dose curve; as a rule, active = well fitted curve in the direction sought with a large enough effect; inconclusive = small, poorly fitted or top-dose-only effect, or another doubt; inactive = no such curve, though single readings can be large; an effect the other way counts as inactive or inconclusive.

N#Cc1ccc(OCC(=O)N/N=C/C2CC=CCC2)cc1 (centres undefined)	none
COc1ccc(Br)c(C(=O)Nc2ccc(F)cc2)c1	none (no result: SMN2 splice enh)
CCCn1c(C)nc2c(N(CCOC)CCOC)nc(C)nc21	none (no result: ELG1 DNA repair, FLuc modulator, NPC1 prom act, ELG1 genotox, Rab9 promoter act)
Cc1ccc(NC(=O)c2cc(=O)c3ccccc3o2)cc1S(=O)(=O)N1CCOCC1	ELG1 DNA repair 23µM (no result: SMN2 splice enh)
COc1cccc(Cn2c(=O)n(CCc3ccccc3)c(=O)c3c2c2cc(OC)ccc2n3C)c1	none (no result: ELG1 DNA repair, NPC1 prom act, ELG1 genotox, SMN2 splice enh, Rab9 promoter act)
Cc1ccc(-c2noc(CN3CCC(C(N)=O)CC3)n2)cc1	ELG1 DNA repair inconclusive, FLuc modulator inconclusive, NPC1 prom act inconclusive, Rab9 promoter act inconclusive
COC(=O)N1C2=C(c3ccccc3[C@@H]1CC(=O)Nc1ccc3ccc4cccc5ccc1c3c45)[C@@H]1C(=O)N(c3ccccc3)C(=O)[C@@H]1[C@H](C)C2	none (no result: ELG1 DNA repair, FLuc modulator, NPC1 prom act, ELG1 genotox, Rab9 promoter act)
COc1ccccc1N1CCN(C(=O)c2cc(-c3ccccc3O)on2)CC1	none
C/C(=N\Nc1cccc([N+](=O)[O-])c1)c1ccccc1O	ELG1 DNA repair inconclusive, FLuc modulator 19µM, ELG1 genotox inconclusive, Rab9 promoter act inconclusive (no result: SMN2 splice enh)
O=C(Cn1ccc2cc(S(=O)(=O)N3CCCC3)ccc21)NCc1ccc(Cl)cc1	none (no result: ELG1 DNA repair, NPC1 prom act, ELG1 genotox, SMN2 splice enh, Rab9 promoter act)
COc1ccc(N2CCN(C(=O)CN3c4cccc5cccc(c45)S3(=O)=O)CC2)cc1	ELG1 DNA repair inconclusive (no result: FLuc modulator, NPC1 prom act, SMN2 splice enh, Rab9 promoter act)
O=C(N/N=C/C(Br)=C\c1ccccc1)c1ccco1	ELG1 DNA repair inconclusive, FLuc modulator 3µM, NPC1 prom act 2.5µM, ELG1 genotox inconclusive, Rab9 promoter act 4µM (no result: SMN2 splice enh)
O=c1oc2ccccc2c(Nc2ccccc2O)c1[N+](=O)[O-]	none (no result: SMN2 splice enh)
CC(C)(C)C(=O)Nc1ccc(C(=O)OC2CCCCC2)cc1	ELG1 DNA repair inconclusive, FLuc modulator 4.26µM, NPC1 prom act 1.41µM, ELG1 genotox inconclusive, SMN2 splice enh 35.5µM, Rab9 promoter act 1.41µM
CCC(=O)Oc1ccc2c(c1)O/C(=C\c1ccco1)C2=O	ELG1 DNA repair inconclusive, FLuc modulator 3.4µM (no result: SMN2 splice enh)
O=[N+]([O-])c1ccc(O)c(/C=N/Nc2ccccc2Cl)c1	ELG1 DNA repair inconclusive, FLuc modulator 4.8µM, NPC1 prom act 1.4µM, ELG1 genotox inconclusive, SMN2 splice enh 13µM, Rab9 promoter act inconclusive
O=C(/C=C/Nc1ccc(F)c(Cl)c1)c1ccco1	ELG1 DNA repair inconclusive, FLuc modulator 5.4µM, ELG1 genotox 4.1µM, SMN2 splice enh inconclusive
O=C(NCCC1=CCCCC1)C(=O)NCc1ccncc1	none
C=CCn1c(C)cc(C(=O)COC(=O)COc2ccccc2C#N)c1C	ELG1 DNA repair inconclusive, FLuc modulator 1.7µM (no result: SMN2 splice enh)
CC(=O)N1c2ccc(F)c(F)c2C[C@H]1C	ELG1 DNA repair inconclusive (no result: SMN2 splice enh)
Cc1c(C(=O)Nc2ccc(N3CCOCC3)cc2)oc2ccccc12	ELG1 DNA repair inconclusive, FLuc modulator 1.9µM, NPC1 prom act 4µM, Rab9 promoter act 4.5µM
CC(C(=O)c1ccccc1)[n+]1cccc(Br)c1 (centres undefined)	none (no result: SMN2 splice enh)
CCN(C(=O)COC(=O)c1cc(-c2ccc(C)o2)nc2ccccc12)C1CCS(=O)(=O)C1 (centres undefined)	FLuc modulator 19µM
Cc1ccc2nc(-c3ccc(NC(=O)C(F)(F)F)cc3)sc2c1	FLuc modulator 0.477µM (no result: ELG1 DNA repair, NPC1 prom act, ELG1 genotox, Rab9 promoter act)
CCOc1ccccc1Nc1nnc(SCC(=O)Nc2ccc3[nH]c(=O)[nH]c3c2)s1	ELG1 DNA repair inconclusive
Cc1cc(C(=O)NC2CCCc3c2cnn3-c2ccccc2F)nc(C)n1 (centres undefined)	ELG1 DNA repair 13µM (no result: SMN2 splice enh)
S=C(NCCc1ccccc1)NCc1cccc(Cl)c1	none (no result: SMN2 splice enh)
C=CCn1c(C)cc(C(=O)COC(=O)[C@@H](NC(=O)c2ccccc2Cl)C(C)C)c1C	ELG1 DNA repair inconclusive, FLuc modulator 0.15µM, NPC1 prom act inconclusive, ELG1 genotox inconclusive, Rab9 promoter act inconclusive
CC1CCN(C(=O)c2cc(-c3ccccc3O)on2)CC1	ELG1 DNA repair inconclusive, FLuc modulator 2.7µM, NPC1 prom act 2.5µM, ELG1 genotox 2.6µM, SMN2 splice enh inconclusive, Rab9 promoter act 3.2µM
Cn1c(=O)n(C)c2cc(/C=N/NC(=O)c3ccc(Cl)cc3)ccc21	ELG1 DNA repair inconclusive (no result: SMN2 splice enh)
O=C(OCC(=O)N1CCCCCC1)c1cccs1	ELG1 DNA repair inconclusive, FLuc modulator 13.5µM, NPC1 prom act inconclusive, ELG1 genotox inconclusive, SMN2 splice enh inconclusive, Rab9 promoter act inconclusive

Source: PubChem BioAssay (National Center for Advancing Translational Sciences (NCATS))
